From PubChem BioAssay
The source made the active and inactive calls.

Legend:
[1] = small molecules captured by biotinylated probe aFSTL3 – biochemical, small-molecule microarray, fluorescence 635/667, stem cell growth factor project, primary screen (AID 1064); conditions: higher = more signal;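 also: measures binding of the biotinylated anti-FSTL3 antibody to printed compounds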
[2] = binders from COS7 lysate, DM2A8 probe, primary screen, torsin A project, cell lysate, small-molecule microarray, fluorescence 635/667 (AID 1065); conditions: higher = more signal, COS7 lysate expressing mutant human TOR1A
[3] = small molecules captured by biotinylated probe aFGF2 – biochemical, small-molecule microarray, fluorescence 635/667, stem cell growth factor project, primary screen (AID 1067); conditions: higher = more signal;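 also: measures binding of biotinylated aFGF2 protein to printed compounds on slides; z-score merges feature fluorescence and signal-to-noise across triplicate slides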
[4] = small molecules captured by biotinylated probe aFGF10 – biochemical, small-molecule microarray, fluorescence 635/667, stem cell growth factor project, primary screen (AID 1071); conditions: higher = more signal;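 also: score merges 667 nm spot intensity and signal to noise from triplicate slides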
[5] = target: Neurogenic locus notch homolog protein 2 (Homo sapiens) (UniProt Q04721); test: small molecules binding Notch2 protein – biochemical, small-molecule microarray, 635 nm fluorescence, stem cell growth factors, primary screen (AID 1073); conditions: higher = more signal
Sequence of Neurogenic locus notch homolog protein 2 (Homo sapiens) (Q04721 whole entry, looked up, canonical isoform): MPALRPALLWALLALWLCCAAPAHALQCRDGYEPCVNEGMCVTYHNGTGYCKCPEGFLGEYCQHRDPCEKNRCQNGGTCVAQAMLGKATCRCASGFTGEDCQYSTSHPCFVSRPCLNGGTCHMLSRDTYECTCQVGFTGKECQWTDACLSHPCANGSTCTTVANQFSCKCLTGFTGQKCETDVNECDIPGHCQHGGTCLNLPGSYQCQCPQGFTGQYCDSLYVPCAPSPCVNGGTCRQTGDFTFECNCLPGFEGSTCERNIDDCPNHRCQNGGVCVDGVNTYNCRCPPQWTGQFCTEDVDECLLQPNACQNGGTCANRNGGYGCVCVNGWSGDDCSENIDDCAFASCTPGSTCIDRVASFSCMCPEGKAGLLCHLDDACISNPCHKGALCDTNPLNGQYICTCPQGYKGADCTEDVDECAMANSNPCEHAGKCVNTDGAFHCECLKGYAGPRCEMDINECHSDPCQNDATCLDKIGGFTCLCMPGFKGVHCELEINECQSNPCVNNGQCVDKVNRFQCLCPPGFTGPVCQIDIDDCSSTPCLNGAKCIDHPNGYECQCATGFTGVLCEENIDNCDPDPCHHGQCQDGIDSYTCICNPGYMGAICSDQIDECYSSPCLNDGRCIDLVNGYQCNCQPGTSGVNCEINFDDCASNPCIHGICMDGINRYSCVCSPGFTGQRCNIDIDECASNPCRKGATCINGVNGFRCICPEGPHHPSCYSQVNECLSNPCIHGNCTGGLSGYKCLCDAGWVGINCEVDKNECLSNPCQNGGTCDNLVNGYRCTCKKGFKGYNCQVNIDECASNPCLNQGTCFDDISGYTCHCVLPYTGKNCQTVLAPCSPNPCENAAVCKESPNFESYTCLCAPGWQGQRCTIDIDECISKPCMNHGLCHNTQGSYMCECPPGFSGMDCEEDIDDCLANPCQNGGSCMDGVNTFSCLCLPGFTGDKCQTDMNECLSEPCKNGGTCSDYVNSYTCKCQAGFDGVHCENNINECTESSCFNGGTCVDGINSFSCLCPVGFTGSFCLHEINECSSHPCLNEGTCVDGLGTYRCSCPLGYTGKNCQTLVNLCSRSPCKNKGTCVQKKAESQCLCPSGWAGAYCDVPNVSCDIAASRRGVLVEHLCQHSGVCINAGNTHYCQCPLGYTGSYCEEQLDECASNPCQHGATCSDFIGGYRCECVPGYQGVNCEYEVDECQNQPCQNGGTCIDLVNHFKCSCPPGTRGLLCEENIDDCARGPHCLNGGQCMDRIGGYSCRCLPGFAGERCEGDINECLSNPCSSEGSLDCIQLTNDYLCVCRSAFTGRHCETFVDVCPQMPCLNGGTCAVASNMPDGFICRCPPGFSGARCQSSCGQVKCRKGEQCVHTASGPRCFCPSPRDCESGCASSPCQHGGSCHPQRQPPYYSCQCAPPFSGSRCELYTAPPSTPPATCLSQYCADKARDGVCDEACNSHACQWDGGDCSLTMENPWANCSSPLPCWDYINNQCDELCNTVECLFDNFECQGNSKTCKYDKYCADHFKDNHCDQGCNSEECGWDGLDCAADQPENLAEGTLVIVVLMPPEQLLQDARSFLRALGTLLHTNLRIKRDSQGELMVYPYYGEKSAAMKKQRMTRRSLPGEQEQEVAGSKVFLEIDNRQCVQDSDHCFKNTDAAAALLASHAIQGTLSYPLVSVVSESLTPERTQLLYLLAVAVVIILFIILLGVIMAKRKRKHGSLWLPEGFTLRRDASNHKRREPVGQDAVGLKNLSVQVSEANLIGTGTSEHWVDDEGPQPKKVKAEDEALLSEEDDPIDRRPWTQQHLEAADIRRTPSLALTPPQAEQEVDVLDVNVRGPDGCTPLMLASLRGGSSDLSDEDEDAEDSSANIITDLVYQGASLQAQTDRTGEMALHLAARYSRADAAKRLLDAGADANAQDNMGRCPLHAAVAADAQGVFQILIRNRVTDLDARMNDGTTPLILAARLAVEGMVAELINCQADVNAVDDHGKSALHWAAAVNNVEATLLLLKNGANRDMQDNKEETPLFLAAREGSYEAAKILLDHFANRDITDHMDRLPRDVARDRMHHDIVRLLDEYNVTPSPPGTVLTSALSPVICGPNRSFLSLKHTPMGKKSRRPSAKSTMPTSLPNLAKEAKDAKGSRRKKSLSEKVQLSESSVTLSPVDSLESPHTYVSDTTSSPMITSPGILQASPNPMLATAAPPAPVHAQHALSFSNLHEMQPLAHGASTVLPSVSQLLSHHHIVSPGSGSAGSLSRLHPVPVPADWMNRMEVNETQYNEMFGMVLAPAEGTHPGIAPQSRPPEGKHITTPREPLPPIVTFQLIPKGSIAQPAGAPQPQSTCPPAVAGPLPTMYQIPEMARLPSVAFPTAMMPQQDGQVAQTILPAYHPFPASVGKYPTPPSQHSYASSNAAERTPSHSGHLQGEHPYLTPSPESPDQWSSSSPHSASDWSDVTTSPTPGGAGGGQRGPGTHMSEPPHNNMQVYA

[6] = target: Pro-neuregulin-1, membrane-bound isoform (Homo sapiens) (UniProt Q02297); test: small molecules binding neuregulin-1 protein – biochemical, small-molecule microarray, fluorescence 635/667, psychiatric disease protein project, primary screen (AID 1075); conditions: NRG1 binding, 635 nm fluorescence, higher = more signal;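 also: score combines 667 nm spot fluorescence with signal to noise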
Sequence of Pro-neuregulin-1, membrane-bound isoform (Homo sapiens) (Q02297 whole entry, looked up, the tested form may be a part, canonical isoform): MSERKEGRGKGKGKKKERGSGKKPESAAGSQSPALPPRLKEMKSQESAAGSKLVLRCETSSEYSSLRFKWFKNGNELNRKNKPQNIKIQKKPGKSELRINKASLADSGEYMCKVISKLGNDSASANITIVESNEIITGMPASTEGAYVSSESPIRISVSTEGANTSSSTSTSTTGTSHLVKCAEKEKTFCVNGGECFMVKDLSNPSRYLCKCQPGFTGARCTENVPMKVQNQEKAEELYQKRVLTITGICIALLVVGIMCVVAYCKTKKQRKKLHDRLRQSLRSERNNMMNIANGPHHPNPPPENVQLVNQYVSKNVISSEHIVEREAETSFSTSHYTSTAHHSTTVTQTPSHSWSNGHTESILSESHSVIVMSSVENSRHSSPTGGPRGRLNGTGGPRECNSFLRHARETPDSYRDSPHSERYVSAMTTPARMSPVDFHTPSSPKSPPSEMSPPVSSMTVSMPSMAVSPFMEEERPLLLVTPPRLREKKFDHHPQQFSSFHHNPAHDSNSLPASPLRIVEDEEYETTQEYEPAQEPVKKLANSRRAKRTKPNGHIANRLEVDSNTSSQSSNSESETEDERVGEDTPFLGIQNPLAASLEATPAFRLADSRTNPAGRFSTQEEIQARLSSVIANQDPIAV

[7] = system: Neuregulin-1 EGF-like domain; test: small molecules binding NRG1 EGF domain – biochemical, small-molecule microarray, 635 nm fluorescence, primary screen (AID 1081); conditions: higher = more signal;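 also: binding of the protein to compounds printed on small-molecule microarray slides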
[8] = FRG1 expression reporter modulators in myotubes – cell-based, C2C12 myotubes, firefly/Renilla luciferase, luminescence, FRG1 inhibition for FSHD, primary screen (AID 1084); conditions: FRG1 promoter luciferase, higher = more signal, called active from +8 up or from −8 down
[9] = small molecules captured by biotinylated probe aFST – biochemical, small-molecule microarray, fluorescence 635/667, stem cell growth factor project, primary screen (AID 1086); conditions: higher = more signal;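 also: score merges 667 nm fluorescence with signal-to-noise of each printed compound spot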
[10] = binders of probe aHhip on microarray, primary screen, stem cell growth factor project, biochemical, small-molecule microarray, fluorescence 635/667 (AID 1087); conditions: higher = more signal;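 also: score merges spot fluorescence at 667nm with spot signal to noise ratio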

| SMILES | composite z-score [1] | composite z-score [2] | composite z-score [3] | composite z-score [4] | composite z-score [5] | composite z-score [6] | composite z-score [7] | z-score [8] | composite z-score [9] | composite z-score [10] |
| --- | --- | --- | --- | --- | --- | --- | --- | --- | --- | --- |
| C[C@@H]1C=CCC(=O)OC[C@H](C)C(=O)N[C@@H](C)C(=O)OC1 | -0.329 | 0.907 | -0.162 | 0.0108 | 0.0057 | -0.313 | -0.0497 | -0.98 (inactive) | 0.258 | -0.069 |
| CC(=O)OC[C@H]1O[C@H](CCON=C(C)CCC(=O)OC[C@H]2O[C@H](C#Cc3ccccc3)C=C[C@@H]2Oc2ccc(C)cc2)C=C[C@@H]1OC(C)=O | -0.41 | 0.703 | -0.12 | 0.479 | -0.126 | 0.0383 | 0.359 | 0.718 (inactive) | 0.265 | -0.132 |
| CC(C)C[C@@H]1NC(=O)[C@H]2C[C@@H](C(=O)NCCCCCCN(C)C)[C@@H](c3cccc(OCCO)c3)N2C1=O | 0.293 | 1.55 | -0.0173 | 0.789 | 0.873 | 0.528 | 0.781 | 3.77 (inactive) | 0.256 | -0.156 |
| COCCOC(=O)N1C(=O)[C@@]2(c3cc(C#CC4(O)CCCCCC4)ccc31)[C@H](C(=O)N1CCN(c3ncccn3)CC1)[C@H]1C(=O)O[C@H](c3ccccc3)[C@H](c3ccccc3)N1[C@@H]2c1ccc(OCCO)cc1 | -0.266 | 0.318 | 0.192 | 0.727 | 1.24 | 0.939 | 1.33 | 0.401 (inactive) | 0.517 | 0.107 |
| O=C(NN=C1C[C@@H](O)[C@@H](O)[C@@H]2[C@@H]3C(=O)N(c4cccc(Oc5ccccc5)c4)C(=O)[C@@H]3CC[C@H]12)OCc1ccccc1 | -0.0678 | 0.249 | -0.101 | 0.0108 | 0.176 | 0.301 | -0.533 | 0.723 (inactive) | 0.182 | -0.249 |
| COCCOC(=O)N1C(=O)[C@@]2(c3cc(C#CCNC(N)=O)ccc31)[C@H](c1ccc(O)cc1)N1[C@H](c3ccccc3)[C@H](c3ccccc3)OC(=O)[C@H]1[C@@H]2C(=O)N1CCCCCCC1 | 0.282 | 0.384 | -0.0022 | 0.646 | 1.1 | 0.523 | 1.07 | -0.199 (inactive) | 1.2 | -0.0491 |
| CO[C@@H]1COC(=O)[C@H](C)NC(=O)[C@@H](C)COC(=O)CCC[C@H]1C | -0.438 | 0.402 | -0.116 | 0.686 | 0.183 | -0.0231 | 1.13 | 0.227 (inactive) | -0.163 | -0.0296 |
| COC(=O)C1=CCC(c2cccc(Cl)c2)O1 (stereo not given) | 0.005 | -0.0992 | -0.0901 | 0.0994 | -0.104 | 1.25 | 0.584 | -0.912 (inactive) | -0.0195 | 0.0749 |
| COc1ccccc1CN1C(=O)c2ccccc2[C@@H](C(=O)NCC(F)(F)F)[C@@H]1c1ccc(CO)cc1 | -0.271 | 0.683 | -0.0829 | 0.0992 | 0.654 | 1.17 | 1.39 | -3 (inactive) | 0.19 | -0.0994 |
| CCOC(=O)[C@H](CC(C)C)NC(=O)CCC1CC(OC(=O)NCc2cccc3ccccc23)CC2(CCCC(COC(=O)NCCN3CCOCC3)O2)O1 (stereo not given in full) | -0.589 | 0.393 | -0.0788 | 0.497 | 0.999 | 0.442 | 0.983 | 0.986 (inactive) | 0.112 | 0.0176 |
| C[C@@H]1C=CCC(=O)OC[C@H](C)C(=O)OC[C@H]2O[C@H]1C=C[C@H]2O | -0.414 | 0.304 | 0.0033 | 0.44 | 0.112 | -0.175 | 0.615 | -0.538 (inactive) | 0.512 | 0.106 |
| COC(=O)[C@@H]1CCCN1C(=O)[C@@H](C)CO | -0.527 | 0.431 | -0.137 | 0.467 | 0.693 | 0.346 | 1.03 | 1.66 (inactive) | 0.162 | 0.154 |
| COC(=O)[C@H](C)NC(=O)[C@@H](C)CO | -0.329 | 1.2 | -0.116 | 0.75 | 0.591 | 0.515 | 1.04 | -0.256 (inactive) | 0.357 | 0.316 |
| CC[C@@H](c1ccccc1)n1c(=O)n2n(c1=O)[C@H]1[C@H](O)[C@@H]3O[C@@H]3C(=NOCC=C(C)CCC=C(C)C)[C@H]1CC2 | -0.415 | 0.138 | -0.102 | 0.471 | 0.8 | 0.8 | 0.89 | -0.0545 (inactive) | 0.572 | -0.169 |
| CCCC[C@@H]1C[C@H]1[C@@H](NS(=O)(=O)c1cccc2cccnc12)c1ccc(-c2ccccc2)cc1 | 0.682 | -0.165 | 0.0011 | 0.0132 | 0.523 | 0.071 | 0.918 | 0.448 (inactive) | 0.436 | -0.0123 |
| CCN1C(=O)[C@H]2[C@H]3[C@H](O)[C@H](O)CC(=NOCC=C(C)CCC=C(C)C)[C@H]3CC[C@H]2C1=O | -0.968 | 0.689 | -0.117 | 0.923 | 0.698 | 0.65 | 1.07 | -0.454 (inactive) | 0.617 | 0.183 |
| C#CCCCON=C1C[C@@H](O)[C@@H](O)[C@@H]2[C@@H]3C(=O)N([C@@H](C)c4ccccc4)C(=O)[C@@H]3CC[C@H]12 | -0.196 | -0.0639 | -0.127 | 0.342 | 0.76 | 0.233 | 0.755 | 0.548 (inactive) | 0.342 | -0.0994 |
| O=C1C2C=CC(C(O)c3ccc([N+](=O)[O-])cc3)N(Nc3ccc([N+](=O)[O-])cc3)C2C(=O)N1c1ccccc1 (stereo not given) | 0.25 | -0.0145 | 0.154 | 1.13 | 1.63 | 1.55 | 1.17 | -0.164 (inactive) | 1.02 | 0.178 |
| COC(=O)CC1OC1[C@H](C)[C@@H](OC)C(C)C (stereo not given in full) | -0.243 | -0.0917 | -0.201 | 0.123 | -0.624 | -0.407 | -0.102 | 1.24 (inactive) | 0.0068 | -0.316 |
| CN1C(=O)C2C=CC(C(O)C(c3ccccc3)c3ccccc3)N(NC(=O)OC(C)(C)C)C2C1=O (stereo not given) | 1.16 | 0.868 | 0.448 | 1.09 | 1.73 | 1.99 | 1.22 | 0.745 (inactive) | 1.79 | -0.116 |
| COC(=O)[C@@H]1CC[C@H](C)[C@@H](c2ccc(C)cc2)N1C(=O)c1ccc(C=NOC[C@@H](O)COCc2ccco2)cc1 | 0.852 | 0.239 | -0.226 | -0.58 | -1.83 | -0.96 | -1.04 | 0.495 (inactive) | -0.72 | -0.137 |
| O=C1[C@H]2[C@H]3[C@H](O)[C@H](O)CC(=NOC[C@@H](O)COCc4ccco4)[C@H]3CC[C@H]2C(=O)N1c1cccc(Oc2ccccc2)c1 | -0.0639 | 1.55 | -0.187 | -0.0105 | -1.31 | 0.141 | 0.603 | -0.425 (inactive) | -0.266 | -0.16 |
| COCC1=C2[C@@H](CCc3ccccc3)OB(O)C[C@@H]2n2c(=O)n(-c3ccccc3)c(=O)n2C1 | -0.163 | -0.106 | -0.0695 | 0.882 | 0.112 | -0.391 | 0.751 | -3.23 (inactive) | -0.373 | -0.236 |
| CC(CCC(=O)OC[C@H]1O[C@H](C#Cc2ccccc2)C=C[C@@H]1Oc1ccc(C)cc1)=NO[C@@H](C)c1cn([C@H](CO)Cc2ccccc2)nn1 | -0.583 | 0.0364 | 0.0092 | 0.63 | 0.161 | 0.122 | 0.0865 | 1.02 (inactive) | 0.263 | -0.327 |
| CC(=O)C[C@H](O)[C@@H](NC(=O)OC(C)(C)C)C(C)C | -0.475 | -0.627 | -0.129 | -0.328 | -0.453 | -0.759 | -0.996 | 0.178 (inactive) | -0.126 | -0.0668 |
| CCCC=C(CCC)[C@@H](NC(=O)c1ccc(-c2ccccc2)cc1)c1ccc(C(=O)OC)cc1 | 0.0763 | -0.719 | 0.0827 | 0.0375 | 1.51 | 0.746 | 0.824 | 0.348 (inactive) | 0.801 | 1.81 |
| C[C@H](c1ccccc1)N1C(=O)[C@H]2[C@H]3[C@H](O)[C@H](O)CC(=O)[C@@H]3CC[C@H]2C1=O | -0.019 | 0.242 | -0.0675 | 0.341 | 0.433 | -0.117 | 0.263 | -0.243 (inactive) | 0.0924 | 0.0274 |
